# In ChEMBL document CHEMBL2218924, “A broad activity screen in support of a chemogenomic map for kinase signalling research and drug discovery” (Biochem J, 2013):
# Legend:
# [1] = target: T1, Ephrin type-B receptor 1 (Homo sapiens) (UniProt P54762); conditions: at 10 µM
# T1 sequence (whole entry): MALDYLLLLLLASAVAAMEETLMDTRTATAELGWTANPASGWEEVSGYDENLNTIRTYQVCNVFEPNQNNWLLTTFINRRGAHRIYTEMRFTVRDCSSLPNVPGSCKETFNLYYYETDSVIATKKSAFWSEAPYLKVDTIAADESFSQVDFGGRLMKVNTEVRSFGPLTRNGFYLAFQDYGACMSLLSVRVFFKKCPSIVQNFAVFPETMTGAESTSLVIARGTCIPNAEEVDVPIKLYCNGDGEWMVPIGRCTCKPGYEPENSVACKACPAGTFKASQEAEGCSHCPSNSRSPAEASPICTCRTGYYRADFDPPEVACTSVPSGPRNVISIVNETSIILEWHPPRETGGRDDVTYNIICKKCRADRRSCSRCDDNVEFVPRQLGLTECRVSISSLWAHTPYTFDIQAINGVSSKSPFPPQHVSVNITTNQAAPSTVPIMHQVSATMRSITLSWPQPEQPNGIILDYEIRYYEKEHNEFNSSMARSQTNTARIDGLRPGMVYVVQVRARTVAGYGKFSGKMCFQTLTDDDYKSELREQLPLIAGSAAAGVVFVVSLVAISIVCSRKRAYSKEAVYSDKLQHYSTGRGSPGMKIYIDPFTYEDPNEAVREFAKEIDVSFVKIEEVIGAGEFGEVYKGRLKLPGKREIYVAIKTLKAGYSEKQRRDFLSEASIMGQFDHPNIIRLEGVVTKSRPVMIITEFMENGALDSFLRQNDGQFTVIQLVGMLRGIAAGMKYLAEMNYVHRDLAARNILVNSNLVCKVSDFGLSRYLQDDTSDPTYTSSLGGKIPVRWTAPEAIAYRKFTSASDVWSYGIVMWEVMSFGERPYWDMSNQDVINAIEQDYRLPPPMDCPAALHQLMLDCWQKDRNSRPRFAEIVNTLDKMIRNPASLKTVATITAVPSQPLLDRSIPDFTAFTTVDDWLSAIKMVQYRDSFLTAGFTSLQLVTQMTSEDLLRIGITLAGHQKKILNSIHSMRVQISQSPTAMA
# [2] = target: T2, Ephrin type-B receptor 2 (Homo sapiens) (UniProt P29323); conditions: at 1 µM
# T2 sequence (whole entry): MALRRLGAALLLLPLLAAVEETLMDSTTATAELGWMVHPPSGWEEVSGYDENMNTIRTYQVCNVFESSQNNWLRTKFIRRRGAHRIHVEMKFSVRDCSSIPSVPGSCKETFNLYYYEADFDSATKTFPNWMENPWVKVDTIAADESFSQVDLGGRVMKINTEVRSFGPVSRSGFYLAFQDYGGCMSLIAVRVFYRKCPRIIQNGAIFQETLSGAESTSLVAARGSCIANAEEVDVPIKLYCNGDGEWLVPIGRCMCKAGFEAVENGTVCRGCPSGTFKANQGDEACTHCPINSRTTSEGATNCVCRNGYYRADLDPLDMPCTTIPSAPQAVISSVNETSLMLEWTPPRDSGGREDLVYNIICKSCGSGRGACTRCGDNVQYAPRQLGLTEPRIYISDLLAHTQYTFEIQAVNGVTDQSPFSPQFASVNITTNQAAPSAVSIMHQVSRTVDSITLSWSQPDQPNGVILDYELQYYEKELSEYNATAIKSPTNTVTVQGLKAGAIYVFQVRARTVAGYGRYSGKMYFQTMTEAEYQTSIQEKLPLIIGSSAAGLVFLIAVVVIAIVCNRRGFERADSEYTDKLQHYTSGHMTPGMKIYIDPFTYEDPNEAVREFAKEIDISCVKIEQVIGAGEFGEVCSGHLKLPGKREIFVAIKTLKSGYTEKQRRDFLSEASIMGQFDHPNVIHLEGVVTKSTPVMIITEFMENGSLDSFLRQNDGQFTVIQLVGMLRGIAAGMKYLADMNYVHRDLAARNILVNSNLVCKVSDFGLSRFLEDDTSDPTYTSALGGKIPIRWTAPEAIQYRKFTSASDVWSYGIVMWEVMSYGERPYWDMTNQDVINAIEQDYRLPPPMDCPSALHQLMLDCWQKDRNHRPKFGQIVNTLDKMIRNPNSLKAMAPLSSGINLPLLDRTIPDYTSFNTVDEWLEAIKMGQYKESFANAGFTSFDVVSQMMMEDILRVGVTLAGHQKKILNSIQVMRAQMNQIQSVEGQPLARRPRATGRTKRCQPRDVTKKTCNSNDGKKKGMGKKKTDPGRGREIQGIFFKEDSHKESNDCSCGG
# [3] = target: T2, Ephrin type-B receptor 2 (Homo sapiens); conditions: at 10 µM
# [4] = target: T3, Ephrin type-B receptor 3 (Homo sapiens) (UniProt P54753); conditions: at 1 µM
# T3 sequence (whole entry): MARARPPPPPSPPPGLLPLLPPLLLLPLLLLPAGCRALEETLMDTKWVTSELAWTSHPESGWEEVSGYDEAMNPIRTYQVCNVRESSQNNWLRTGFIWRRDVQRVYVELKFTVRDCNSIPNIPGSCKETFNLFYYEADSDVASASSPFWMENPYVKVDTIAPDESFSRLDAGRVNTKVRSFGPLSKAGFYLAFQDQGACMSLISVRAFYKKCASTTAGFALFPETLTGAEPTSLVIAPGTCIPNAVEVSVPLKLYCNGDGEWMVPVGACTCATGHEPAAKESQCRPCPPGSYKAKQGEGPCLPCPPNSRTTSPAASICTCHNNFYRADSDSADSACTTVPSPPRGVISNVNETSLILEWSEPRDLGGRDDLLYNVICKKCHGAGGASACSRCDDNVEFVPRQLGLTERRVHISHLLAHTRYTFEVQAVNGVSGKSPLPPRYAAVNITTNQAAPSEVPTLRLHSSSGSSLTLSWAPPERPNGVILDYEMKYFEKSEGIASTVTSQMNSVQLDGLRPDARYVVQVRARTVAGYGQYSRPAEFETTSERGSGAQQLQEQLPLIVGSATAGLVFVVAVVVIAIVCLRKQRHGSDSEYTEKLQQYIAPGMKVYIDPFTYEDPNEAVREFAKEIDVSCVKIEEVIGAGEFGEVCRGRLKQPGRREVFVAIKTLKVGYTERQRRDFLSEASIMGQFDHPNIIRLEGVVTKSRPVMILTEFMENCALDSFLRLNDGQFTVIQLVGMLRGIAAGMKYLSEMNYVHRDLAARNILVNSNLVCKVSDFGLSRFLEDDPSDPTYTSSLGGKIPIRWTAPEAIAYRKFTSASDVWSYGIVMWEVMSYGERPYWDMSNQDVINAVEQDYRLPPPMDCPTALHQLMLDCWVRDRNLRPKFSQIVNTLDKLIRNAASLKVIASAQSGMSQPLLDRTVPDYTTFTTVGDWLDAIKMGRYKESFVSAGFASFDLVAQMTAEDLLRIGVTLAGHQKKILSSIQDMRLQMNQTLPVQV
# [5] = target: T3, Ephrin type-B receptor 3 (Homo sapiens); conditions: at 10 µM
# [6] = target: T4, Ephrin type-B receptor 4 (Homo sapiens) (UniProt P54760); conditions: at 1 µM
# T4 sequence (whole entry): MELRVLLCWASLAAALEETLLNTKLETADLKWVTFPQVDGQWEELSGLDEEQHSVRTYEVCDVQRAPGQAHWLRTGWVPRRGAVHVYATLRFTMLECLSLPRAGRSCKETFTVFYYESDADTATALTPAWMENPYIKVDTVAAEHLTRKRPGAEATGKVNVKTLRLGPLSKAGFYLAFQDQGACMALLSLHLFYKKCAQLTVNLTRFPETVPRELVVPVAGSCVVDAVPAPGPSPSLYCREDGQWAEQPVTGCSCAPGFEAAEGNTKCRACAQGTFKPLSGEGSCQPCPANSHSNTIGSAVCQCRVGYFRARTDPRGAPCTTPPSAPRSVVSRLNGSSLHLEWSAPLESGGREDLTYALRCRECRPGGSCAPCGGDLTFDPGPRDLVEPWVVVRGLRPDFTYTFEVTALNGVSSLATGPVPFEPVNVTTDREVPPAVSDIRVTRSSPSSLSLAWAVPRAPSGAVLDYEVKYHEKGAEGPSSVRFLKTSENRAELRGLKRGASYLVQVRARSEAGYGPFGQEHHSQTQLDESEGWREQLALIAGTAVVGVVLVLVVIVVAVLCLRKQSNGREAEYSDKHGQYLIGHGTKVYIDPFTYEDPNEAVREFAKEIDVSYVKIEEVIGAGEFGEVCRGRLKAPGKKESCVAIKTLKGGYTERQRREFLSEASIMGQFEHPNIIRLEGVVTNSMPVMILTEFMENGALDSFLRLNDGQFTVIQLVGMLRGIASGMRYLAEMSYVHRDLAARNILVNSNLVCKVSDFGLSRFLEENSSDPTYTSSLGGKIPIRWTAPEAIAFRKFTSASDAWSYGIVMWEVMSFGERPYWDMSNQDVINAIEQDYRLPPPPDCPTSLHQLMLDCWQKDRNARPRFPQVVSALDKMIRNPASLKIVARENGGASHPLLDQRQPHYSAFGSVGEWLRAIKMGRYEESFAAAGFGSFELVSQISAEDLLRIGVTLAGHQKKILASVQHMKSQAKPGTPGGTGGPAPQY
# [7] = target: T4, Ephrin type-B receptor 4 (Homo sapiens); conditions: at 10 µM
# [8] = target: Receptor tyrosine-protein kinase erbB-4 (Homo sapiens) (UniProt Q15303); conditions: at 1 µM
# [9] = target: Receptor tyrosine-protein kinase erbB-4 (Homo sapiens) (UniProt Q15303); conditions: at 10 µM
# [10] = target: Focal adhesion kinase 1 (Homo sapiens) (UniProt Q05397); conditions: at 1 µM
# Focal adhesion kinase 1 (Homo sapiens), sequence (Q05397 2-1052 limits assumed): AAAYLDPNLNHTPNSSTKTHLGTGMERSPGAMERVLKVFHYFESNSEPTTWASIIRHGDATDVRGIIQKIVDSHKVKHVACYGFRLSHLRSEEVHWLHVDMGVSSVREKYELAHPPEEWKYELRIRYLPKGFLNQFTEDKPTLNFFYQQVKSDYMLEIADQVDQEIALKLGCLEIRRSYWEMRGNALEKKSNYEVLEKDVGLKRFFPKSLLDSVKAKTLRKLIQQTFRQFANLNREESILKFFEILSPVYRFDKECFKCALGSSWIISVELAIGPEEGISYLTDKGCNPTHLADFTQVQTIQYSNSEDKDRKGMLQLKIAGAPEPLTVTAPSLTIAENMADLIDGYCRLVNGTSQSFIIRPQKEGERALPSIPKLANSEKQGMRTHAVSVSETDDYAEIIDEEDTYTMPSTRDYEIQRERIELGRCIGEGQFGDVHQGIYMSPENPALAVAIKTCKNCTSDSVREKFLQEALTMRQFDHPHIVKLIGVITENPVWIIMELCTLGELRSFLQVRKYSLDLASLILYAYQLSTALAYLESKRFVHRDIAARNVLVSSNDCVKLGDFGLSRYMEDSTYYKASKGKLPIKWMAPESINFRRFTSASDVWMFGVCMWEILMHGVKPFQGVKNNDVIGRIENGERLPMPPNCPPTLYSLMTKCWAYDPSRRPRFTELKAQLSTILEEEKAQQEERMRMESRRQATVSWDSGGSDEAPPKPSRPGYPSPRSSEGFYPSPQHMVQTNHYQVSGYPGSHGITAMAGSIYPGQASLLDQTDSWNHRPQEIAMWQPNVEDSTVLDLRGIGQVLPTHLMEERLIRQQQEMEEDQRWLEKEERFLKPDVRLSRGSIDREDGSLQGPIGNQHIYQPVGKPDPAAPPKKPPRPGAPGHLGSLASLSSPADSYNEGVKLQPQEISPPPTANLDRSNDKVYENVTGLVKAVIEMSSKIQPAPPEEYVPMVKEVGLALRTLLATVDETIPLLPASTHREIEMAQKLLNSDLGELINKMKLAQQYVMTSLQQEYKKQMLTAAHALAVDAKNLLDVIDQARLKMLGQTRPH
# Receptor tyrosine-protein kinase erbB-4 (Homo sapiens), sequence (Q15303 whole entry): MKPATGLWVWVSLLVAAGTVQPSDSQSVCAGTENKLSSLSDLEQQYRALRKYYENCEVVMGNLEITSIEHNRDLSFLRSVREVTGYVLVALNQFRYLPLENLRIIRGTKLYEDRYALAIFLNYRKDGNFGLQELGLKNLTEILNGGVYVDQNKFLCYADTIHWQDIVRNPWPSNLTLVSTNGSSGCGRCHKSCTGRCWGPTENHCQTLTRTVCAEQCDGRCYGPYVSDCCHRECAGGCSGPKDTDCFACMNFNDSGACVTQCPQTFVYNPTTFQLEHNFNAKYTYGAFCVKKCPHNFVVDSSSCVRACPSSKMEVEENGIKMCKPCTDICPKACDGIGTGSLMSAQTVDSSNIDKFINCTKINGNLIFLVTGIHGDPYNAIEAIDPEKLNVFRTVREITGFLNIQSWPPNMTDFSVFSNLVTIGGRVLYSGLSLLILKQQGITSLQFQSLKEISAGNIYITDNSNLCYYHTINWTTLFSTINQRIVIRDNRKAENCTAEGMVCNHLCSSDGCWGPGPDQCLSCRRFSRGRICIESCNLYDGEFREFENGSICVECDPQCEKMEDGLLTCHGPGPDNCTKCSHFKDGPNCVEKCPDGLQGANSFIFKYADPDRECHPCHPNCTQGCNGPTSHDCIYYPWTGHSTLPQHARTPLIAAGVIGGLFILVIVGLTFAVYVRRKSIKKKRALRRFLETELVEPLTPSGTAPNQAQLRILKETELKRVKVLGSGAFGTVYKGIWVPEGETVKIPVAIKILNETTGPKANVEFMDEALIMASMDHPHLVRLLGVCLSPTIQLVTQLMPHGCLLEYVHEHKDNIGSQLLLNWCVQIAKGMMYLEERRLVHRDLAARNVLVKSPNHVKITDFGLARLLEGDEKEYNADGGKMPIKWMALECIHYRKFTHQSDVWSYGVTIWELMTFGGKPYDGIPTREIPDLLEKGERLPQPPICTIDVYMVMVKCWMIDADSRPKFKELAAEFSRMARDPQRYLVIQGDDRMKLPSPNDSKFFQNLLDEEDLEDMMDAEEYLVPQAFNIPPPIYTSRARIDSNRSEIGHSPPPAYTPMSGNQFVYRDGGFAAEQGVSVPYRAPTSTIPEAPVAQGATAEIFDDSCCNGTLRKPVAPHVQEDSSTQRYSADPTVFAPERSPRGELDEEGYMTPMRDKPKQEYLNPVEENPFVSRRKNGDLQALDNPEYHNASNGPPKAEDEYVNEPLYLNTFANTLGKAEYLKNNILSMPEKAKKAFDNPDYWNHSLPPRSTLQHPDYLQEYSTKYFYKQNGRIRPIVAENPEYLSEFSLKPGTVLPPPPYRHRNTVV
smiles,measurement,setting,value
Cc1ccc(NC2=CC(=O)c3sc(C)nc3C2=O)cc1,residual activity,[1],97%
same,residual activity,[2],123%
same,residual activity,[3],121%
same,residual activity,[4],104% (inactive)
same,residual activity,[5],99%
same,residual activity,[6],98%
same,residual activity,[7],96%
same,residual activity,[8],77%
same,residual activity,[9],88%
same,residual activity,[10],96%
